# From the supplement of paper PMC6555819
# Key:
# Experiment in all cases: PBM binding z-score (relative to random genomic background probes); higher = stronger binding; sequences stand for … in GC…GCGATTGACAGCGTAGAATGAAGG
# [1] = test system: FXR:RXRa (NR concentration 270 nM, RXRa partner concentration 90 nM)
# Procedure, shortened: (§1)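 Custom Agilent 4×180K protein-binding microarrays carried double-stranded probes. Their 34-nt variable regions held direct-repeat seeds, single-nucleotide variants, half-site ablations and random human genomic background sequences. Arrays were incubated 1 h with ligand-free nuclear receptor dimers in PBS pH 7.4, 2% milk, 0.02% Triton X-100, 1 mM DTT, 0.2 mg/mL BSA and 0.4 mg/ml salmon testes DNA. Antibodies against each partner (one per run) detected binding, and scanned fluorescence was regression-normalized. Binding z-scores use random background probes as reference.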
# [2] = test system: LXRa:RXRa (NR concentration 270 nM, RXRa partner concentration 90 nM)
# Procedure, shortened: as §1
# [3] = test system: LXRa homodimer (NR concentration 270 nM)
# Procedure, shortened: as §1
# [4] = test system: LXRb:RXRa (NR concentration 270 nM, RXRa partner concentration 90 nM)
# Procedure, shortened: as §1
# [5] = test system: LXRb homodimer (NR concentration 270 nM)
# Procedure, shortened: as §1
# [6] = test system: PPARa:RXRa (NR concentration 270 nM, RXRa partner concentration 90 nM)
# Procedure, shortened: as §1
# [7] = test system: PPARg:RXRa (NR concentration 180 nM, RXRa partner concentration 90 nM)
# Procedure, shortened: as §1
# [8] = test system: PPARg:RXRa 270nM:90nM, anti-RXR (NR concentration 270 nM, RXRa partner concentration 90 nM)
# Procedure, shortened: as §1
# [9] = test system: PPARg:RXRa 30nM:10nM, anti-RXR (NR concentration 30 nM, RXRa partner concentration 10 nM)
# Procedure, shortened: as §1
# [10] = test system: PPARg:RXRa 90nM:30nM, anti-RXR (NR concentration 90 nM, RXRa partner concentration 30 nM)
# Procedure, shortened: as §1
# [11] = test system: PPARg:RXRa DBDmut IVT, anti-RXR (DBD mutation: RXRa K156A/R161A, NR concentration 270 nM, RXRa partner concentration 90 nM)
# Procedure, shortened: as §1
# [12] = test system: PPARg:RXRa IVT, anti-PPARg (NR concentration 270 nM, RXRa partner concentration 90 nM)
# Procedure, shortened: as §1
# [13] = test system: PPARg DBDmut IVT, anti-PPARg (DBD mutation: PPARg1 K132A/R137A, NR concentration 270 nM)
# Procedure, shortened: as §1
# [14] = test system: PPARg homodimer (NR concentration 180 nM)
# Procedure, shortened: as §1
# [15] = test system: PXR:RXRa (NR concentration 270 nM, RXRa partner concentration 90 nM)
# Procedure, shortened: as §1
# [16] = test system: PXR homodimer (NR concentration 270 nM)
# Procedure, shortened: as §1
# [17] = test system: RARa:RXR (NR concentration 270 nM, RXRa partner concentration 90 nM)
# Procedure, shortened: as §1
# [18] = test system: RARa homodimer (NR concentration 270 nM)
# Procedure, shortened: as §1
# [19] = test system: RARb:RXRa (NR concentration 270 nM, RXRa partner concentration 90 nM)
# Procedure, shortened: as §1
Sequence,PBM binding z-score [1],PBM binding z-score [2],PBM binding z-score [3],PBM binding z-score [4],PBM binding z-score [5],PBM binding z-score [6],PBM binding z-score [7],PBM binding z-score [8],PBM binding z-score [9],PBM binding z-score [10],PBM binding z-score [11],PBM binding z-score [12],PBM binding z-score [13],PBM binding z-score [14],PBM binding z-score [15],PBM binding z-score [16],PBM binding z-score [17],PBM binding z-score [18],PBM binding z-score [19]
CGAACTAGGTCACGAGGACAGTGAAGAGGTTGGA,4.56,2.89,0.291,1.98,-0.399,5.33,8.72,7.24,5.15,6.84,8.67,8.88,1.07,2.21,1.87,0.184,3.07,0.4,4.39
CGAACTAGATCAAAGGACAGTGAAAGGCGACGTA,-0.658,-0.667,-0.396,-0.5,-0.637,1.77,3.32,4.89,2.76,4.58,1.68,1.44,-0.617,0.388,-0.456,-0.201,-0.579,0.383,0.915
CGAACTAGGTCACCAGGACTGTGAAGAGGTTGGA,4.32,2.55,-0.155,1.59,-0.403,5.08,8.54,6.81,4.45,6.79,8.46,8.71,1.86,3.94,1.55,-0.354,2.79,0.25,4.27
CGCACTAGGTCACCAGGACAGTGAAGAGGTTGGA,3.84,2.51,0.256,1.9,-0.125,4.91,8.32,6.61,4.56,6.23,8.2,8.52,2.13,1.92,1.29,0.413,2.48,0.466,4.12
ATATGTCGGTTAGGGTCATTCAGAAAGTAGGGAA,4.73,3.97,1.11,4.09,2.21,4.78,3.57,3.71,1.57,3.07,2.03,3.18,2.25,3.91,4.88,2.06,5.07,1.86,3.32
CGAACTAGCTCAAAGGACAGTGAAAGGCGACGTA,-0.37,-0.67,-0.493,-0.766,-0.633,0.188,1.06,2.13,0.533,1.99,-0.134,-0.285,-0.415,0.163,-0.639,-0.457,-0.276,0.225,0.694
CTAACTAGGTCACCAGGACAGTGAAGAGGTTGGA,4.07,2.77,0.482,1.74,0.0977,5.34,9.24,7.69,5.34,7.49,8.89,9.08,-0.261,1.88,1.42,0.375,2.8,0.69,4.28
CGAACTACGTCACCAGGACAGTGAAGAGGTTGGA,-0.0876,-0.2,-0.121,-0.435,-0.676,-0.258,0.527,-0.464,0.0797,-0.46,0.112,0.232,-0.216,0.245,-0.245,-0.301,0.0876,-0.285,-0.125
ATATGTAGGTTACGGTCATTCAGAAAGTAGGGAA,2.04,2.49,1.64,1.74,1.02,4.35,7.06,5.67,3.24,5.02,7.69,8.18,1.83,2.04,0.971,0.516,1.47,0.836,2.89
CGAACTAGGTCAAAGGACAGTGTAAGGCGACGTA,3.76,2.6,-0.176,1.73,-0.314,5.13,9.94,8.19,6.9,8.83,7.92,7.95,-0.12,0.849,1.19,-0.0737,2.22,0.371,3.91
CGAACTATGTCAAAGGACAGTGAAAGGCGACGTA,0.0509,0.00479,-0.268,-0.115,-0.346,2.68,5.1,5.42,4.42,5.74,3.02,3.26,0.207,0.527,-0.558,-0.587,-0.379,-0.181,1.45
CAAACTAGGTCAAAGGACAGTGAAAGGCGACGTA,3.9,3.01,0.388,2.12,0.744,5.51,10.3,8.88,8.82,10.4,8,8.6,4.51,2.88,1.45,0.371,2.48,0.774,3.99
CGAACTAGGTCACCAGGACAGTGACGAGGTTGGA,4.27,2.44,-0.221,1.53,-0.75,5.17,8.62,6.98,4.41,6.34,8.26,8.82,1.73,1.63,1.66,-0.0254,2.69,0.339,4.38
CGAACTAGGTCACCATGACAGTGAAGAGGTTGGA,3.62,1.88,-0.254,1.49,0.0449,4.95,8.32,6.55,4.64,6.23,7.11,8.4,1.33,1.97,1.4,-0.124,2.42,0.707,4.23
CGAACTAAGTCAAAGGACAGTGAAAGGCGACGTA,-0.166,-0.175,-0.153,-0.345,-0.704,1.52,2.74,4.16,1.7,3.85,0.998,1.31,0.266,0.434,-0.186,-0.123,0.156,0.0596,1.29
ATATGTAGGTTAGGGTCACTCAGAAAGTAGGGAA,4.33,3.26,0.67,3.89,1.47,5.51,7.42,6.49,3.96,6.11,6.7,6.76,1.93,3.25,3.88,1.5,4.51,1.73,3.8
CGAACTAGGCCACCAGGACAGTGAAGAGGTTGGA,-0.158,-0.638,-0.662,-0.868,-0.94,1.98,3.12,2.28,0.382,1.23,6.89,6.5,-0.0856,-0.263,-0.874,-0.217,-0.512,-0.684,0.821
CGATCTAGGTCAAAGGACAGTGAAAGGCGACGTA,4,2.77,-0.0244,1.53,-0.237,5.27,10.3,8.3,8.39,9.24,7.67,8.1,1.86,2.2,0.913,-0.421,2.13,0.262,3.79
ACATGTAGGTTAGGGTCATTCAGAAAGTAGGGAA,5.38,4.23,1.48,4.58,1.99,5.48,6.68,5.77,3.37,5.57,5.77,5.83,3.59,3.84,4.47,2.63,5.07,1.97,3.61
ATATGTAGGTTAGCGTCATTCAGAAAGTAGGGAA,0.121,0.529,-0.273,0.174,0.215,2.81,4.14,3.23,1.36,2.32,6.57,6.84,1.38,0.87,-0.0758,0.0634,-0.121,0.244,0.594
ATAAGTAGGTTAGGGTCATTCAGAAAGTAGGGAA,4.83,4.27,1.68,4.53,2.04,5.65,8.07,7.06,4.72,7,6.82,6.77,2.11,3.79,4.78,3.26,5.36,2.72,3.63
ATATGTAGGTTAGAGTCATTCAGAAAGTAGGGAA,0.573,1.04,0.277,1.02,0.605,2.75,4.27,4.03,1.69,3.08,6.33,6.41,1.55,1.2,0.349,0.624,0.989,1.78,1.02
CGAACTAGGTCACCAGGATAGTGAAGAGGTTGGA,4.03,2.47,0.115,1.87,-0.103,5.37,8.87,6.98,4.74,6.8,8.36,8.68,2.4,2.57,1.4,-0.0879,2.59,0.146,4.2
CGAACTAGGTCACCAGGACAGAGAAGAGGTTGGA,4.19,2.59,0.117,1.71,-0.205,5.15,8.52,7.02,4.71,6.65,8.29,8.26,0.828,2.46,1.55,0.0837,2.56,0.391,4.22
CGAACTAGGTAAAAGGACAGTGAAAGGCGACGTA,-0.23,-0.378,-0.301,-0.371,-0.583,3.16,5.26,6.57,5.66,7.51,5.32,4.9,0.0504,0.371,-0.425,-0.442,-0.202,-0.518,1.09
CGAACTAGGTCACCAGGACACTGAAGAGGTTGGA,3.92,2.61,0.155,1.95,-0.211,5.31,8.46,7.07,4.81,6.92,8.03,8.93,1.04,1.58,2.02,0.353,2.73,0.625,4.22
CGAACTAGGTCACCAGGACAGTGAGGAGGTTGGA,3.89,2.25,0.127,1.33,-0.378,4.93,7.97,6.87,4.45,6.61,8.37,8.24,-0.39,1.56,0.988,-0.539,1.93,0.16,4.16
